Reference: PubChem BioAssay AID1852 (Sanford-Burnham Center for Chemical Genomics, 2009)
The campaign covered roughly 2,500 compounds. About 1,100 (44%) were called active.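 Rule for the calls: active = inhibition above 50% at 4 µM in the single-point screen; inactive = inhibition of 50% or less.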 The set was probably picked from earlier hits. The list shows a part of the results.

Experiment: blockers of TNF-a NF-kB luciferase induction – cell-based, HEK293T NF-kB-Luc, luminescence, selectivity assay for NOD1/NOD2 signaling inhibitor project, primary screen (AID 1852)
Details: TNF-a induced, 14 h, at 4 µM, active compounds read high

**Q.** Which inhibition does the source give for Cc1cc(C(=O)CSc2nnc(-c3cccs3)o2)c(C)n1-c1ccccc1 here?
**A.** The inhibition was 53.4% (active).

**Q.** Which inhibition does the source give for Cc1cc(=O)n(C)c(=O)n1CCCCOc1ccc([N+](=O)[O-])cc1 here?
**A.** Its inhibition is 24.7% (inactive).

**Q.** Which inhibition does the source give for Cc1[nH]c(=O)c(C(=O)/C=C/c2ccccc2)c2c1CCCC2 here?
**A.** Its inhibition is 92% (active).

**Q.** For COc1ccc(NC(=O)c2cccc(S(=O)(=O)Nc3ccc(Br)cc3)c2)cn1, which inhibition is on record?
**A.** Its inhibition is 23.8% (inactive).

**Q.** Which inhibition does the source give for CCSc1nsc(NC(=O)Nc2cccc(C(C)=O)c2)n1 here?
**A.** Its inhibition is 30.4% (inactive).

**Q.** Which inhibition does the source give for COc1ccc(-c2cc(=O)oc3cc(OC(=O)C4CCCCC4)c(Cl)cc23)cc1 here?
**A.** The inhibition was 95.3% (active).

**Q.** For O=C(c1ccc(S(=O)(=O)Cc2ccccc2Cl)c([N+](=O)[O-])c1)N1CCN(c2ccccn2)CC1, which inhibition is on record?
**A.** The inhibition was 58.6% (active).

**Q.** Which inhibition does the source give for C(=N\Nc1nc2ccccc2s1)/c1ccccn1 here?
**A.** The inhibition was 105% (active).

**Q.** With O=C(Nc1ccc(Cl)c(Cl)c1)OCc1cnc(Cl)s1 as the molecule, how does the inhibition read?
**A.** The inhibition was -13.5% (inactive).

**Q.** With CCOC(=O)c1sc(NC(=O)c2cc(-c3ccccc3)nc3ccccc23)c(C#N)c1C as the molecule, how does the inhibition read?
**A.** The inhibition was 80.3% (active).

**Q.** Which inhibition does the source give for COc1ccc(-n2c(C)c(C(C)=O)c3cc(O)ccc32)cc1 here?
**A.** Its inhibition is 72.1% (active).

**Q.** Which inhibition does the source give for O=C(CCl)Nc1cn(-c2ccccc2)nc1-c1ccc(F)cc1 here?
**A.** The inhibition was -16.2% (inactive).

**Q.** With O=S(=O)(Nc1nc2ccccc2nc1Cl)c1ccc(Br)cc1 as the molecule, how does the inhibition read?
**A.** Its inhibition is 20.8% (inactive).

**Q.** For COC(=O)c1ccc2nc(Nc3nc4ccc(F)cc4s3)sc2c1, which inhibition is on record?
**A.** The inhibition was 0% (inactive).

**Q.** With COc1cc(CNc2ccc3[nH]c(=O)[nH]c3c2)cc(Br)c1OCc1ccccc1F as the molecule, how does the inhibition read?
**A.** The inhibition was 61% (active).

**Q.** For CCOC(=O)c1sc(N2C(=O)C(O)=C(C(=O)c3ccco3)C2c2ccco2)nc1C (stereo not drawn), which inhibition is on record?
**A.** Its inhibition is 76.1% (active).

**Q.** Which inhibition does the source give for Cc1ccc(CS(=O)(=O)c2ncc(Cl)c(C(=O)Nc3nnc(C(C)C)s3)n2)cc1 here?
**A.** The inhibition was 85.6% (active).

**Q.** Which inhibition does the source give for Cc1ccc(CNC(=O)[C@H](C)[C@H]2C[C@]2(C)[C@H](NC(=O)OCc2ccccc2)c2ccccc2)o1 here?
**A.** The inhibition was 1.6% (inactive).

**Q.** With COc1ccc(OC)c(Nc2c3ccccc3nc3ccccc23)c1 as the molecule, how does the inhibition read?
**A.** Its inhibition is 20.8% (inactive).

**Q.** With CC(=O)c1c(C)[nH]c(C(=O)OCC(=O)Nc2sc3c(c2C#N)CCCC3)c1C as the molecule, how does the inhibition read?
**A.** Its inhibition is 58.6% (active).

**Q.** Which inhibition does the source give for Cn1cc([N+](=O)[O-])c(C(=O)Nc2nc(-c3ccc(Cl)cc3)cs2)n1 here?
**A.** Its inhibition is 43.8% (inactive).

**Q.** With COc1cc(Nc2nc3ccccc3nc2NS(=O)(=O)c2ccc([N+](=O)[O-])cc2)cc(OC)c1OC as the molecule, how does the inhibition read?
**A.** The inhibition was 84.6% (active).

**Q.** With COc1ccc(NC(=O)/C(C#N)=C/c2cc(C)n(-c3ccc(N4CCOCC4)c([N+](=O)[O-])c3)c2C)cc1 as the molecule, how does the inhibition read?
**A.** Its inhibition is 15% (inactive).

**Q.** For O=C(CCl)N(Cc1ccccc1)c1ccccc1, which inhibition is on record?
**A.** Its inhibition is 89.7% (active).

**Q.** With O=C(NNC1=C(C(=O)C(F)(F)F)CCC1)c1ccccc1O as the molecule, how does the inhibition read?
**A.** Its inhibition is 15% (inactive).

**Q.** With COC(=O)c1ccc2nc(Nc3nc4c(F)cc(F)cc4s3)sc2c1 as the molecule, how does the inhibition read?
**A.** Its inhibition is 35.5% (inactive).

**Q.** For CSc1ccccc1OCc1cc(C(=O)N2CCC(c3ccncc3)CC2)no1, which inhibition is on record?
**A.** The inhibition was 29.9% (inactive).

**Q.** With Oc1ccc(Oc2ccc3c(C(F)(F)F)cc(C(F)(F)F)nc3n2)cc1 as the molecule, how does the inhibition read?
**A.** The inhibition was 45.2% (inactive).

**Q.** For CCOc1cccc(-c2c(C(=O)N/N=C(\C)c3ccccn3)nnn2-c2nonc2N)c1, which inhibition is on record?
**A.** The inhibition was 66.7% (active).

**Q.** Which inhibition does the source give for COc1ccc2[nH]cc(C(=O)CCl)c2c1 here?
**A.** Its inhibition is 102% (active).

**Q.** For CCC(C)(C)c1ccc(OCCCC[n+]2cccc(C)c2)c(C(C)(C)CC)c1, which inhibition is on record?
**A.** The inhibition was 41.5% (inactive).

**Q.** For COc1ccc(C(=O)/C=C/C(=O)N(CC(=O)NC2CCCCC2)Cc2ccccc2OC)c(O)c1, which inhibition is on record?
**A.** Its inhibition is 33.1% (inactive).

**Q.** Which inhibition does the source give for Cc1nc2c(-c3ccc(Cl)cc3)cnn2c(N)c1-c1ccc(F)cc1 here?
**A.** The inhibition was -246% (inactive).

**Q.** With COc1cccc(/C=N/NC(=O)c2ccc(-c3ccccc3)cc2)c1O as the molecule, how does the inhibition read?
**A.** The inhibition was 70% (active).

**Q.** For Cc1cccc(-n2ncc3c(N(C)C4CCCCC4)ncnc32)c1, which inhibition is on record?
**A.** The inhibition was -64.4% (inactive).

**Q.** Which inhibition does the source give for CCOc1ccc(S(=O)(=O)Nc2cc(SCC(=O)O)c(O)c3ccccc23)cc1 here?
**A.** Its inhibition is 92.5% (active).

**Q.** With CCCCCCCn1c2c(c(=N)c3c1CCC3)CCCC2 as the molecule, how does the inhibition read?
**A.** The inhibition was 76.9% (active).

**Q.** For O=C(Nc1sc2c(c1C(=O)O)CCCC2)c1ccc(F)cc1, which inhibition is on record?
**A.** The inhibition was -13.9% (inactive).

**Q.** Which inhibition does the source give for Cc1cc(C(=O)CCl)c(C)n1CCc1ccc(Cl)cc1 here?
**A.** Its inhibition is 21.1% (inactive).

**Q.** For CCN(CC)S(=O)(=O)c1cccc(NC(=O)CNc2cccc(S(=O)(=O)N3CCCC3)c2)c1, which inhibition is on record?
**A.** The inhibition was 41.7% (inactive).

**Q.** With CSc1ncccc1C(=O)N1CCN(S(=O)(=O)c2cc(C)ccc2C)CC1 as the molecule, how does the inhibition read?
**A.** The inhibition was -21.1% (inactive).

**Q.** With CCCCCCCCC[n+]1cccc2c3ccccc3ccc21 as the molecule, how does the inhibition read?
**A.** Its inhibition is 83.9% (active).

**Q.** With CC1CCC/C=C/C(=O)c2c(O)cc(O)cc2CC(=O)O1 (stereo not drawn) as the molecule, how does the inhibition read?
**A.** The inhibition was 74.9% (active).

**Q.** With CS(=O)(=O)N1CCC(C(=O)Nc2cccc(Cl)c2)CC1 as the molecule, how does the inhibition read?
**A.** Its inhibition is 4.2% (inactive).

**Q.** For Cc1ccc(-n2nc3c(=O)n(CC(=O)NC(C)CCc4ccccc4)nc(C)c3c2C)cc1 (stereo not drawn), which inhibition is on record?
**A.** Its inhibition is 50% (active).

**Q.** Which inhibition does the source give for COc1cc(/C=C2\SC(N3CCC(C)CC3)=NC2=O)ccc1O here?
**A.** Its inhibition is 1.4% (inactive).

**Q.** With COc1cc(CNc2ccc3[nH]c(=O)[nH]c3c2)ccc1OCc1ccccc1C as the molecule, how does the inhibition read?
**A.** Its inhibition is 37.1% (inactive).

**Q.** Which inhibition does the source give for O=C(OCn1ncc(Br)c(Br)c1=O)c1ccc(F)cc1 here?
**A.** The inhibition was 86.5% (active).

**Q.** For O=C(N/N=C/c1ccccn1)c1cc(-c2ccccc2)nc2ccccc12, which inhibition is on record?
**A.** The inhibition was 99.1% (active).

**Q.** For Nc1ncnc(NCc2ccc(F)cc2)c1[N+](=O)[O-], which inhibition is on record?
**A.** The inhibition was 60.6% (active).

**Q.** For CC1CC(C)C[N+](=C2C=C(N3CCCC3)CC(C)(C)C2)C1 (stereo not drawn), which inhibition is on record?
**A.** Its inhibition is 49.7% (inactive).

**Q.** For Nc1ccc(Oc2cccc(Oc3ccc(N)cc3)c2)cc1, which inhibition is on record?
**A.** Its inhibition is 54.8% (active).

**Q.** For CCOC(=O)c1cc(-c2ccccc2)sc1NC(=O)c1cc(OC)c(OC)c(OC)c1, which inhibition is on record?
**A.** The inhibition was -26.7% (inactive).

**Q.** Which inhibition does the source give for COc1cccc(-n2nc(C#N)c(Cl)cc2=O)c1 here?
**A.** Its inhibition is 45.7% (inactive).

**Q.** For Cc1ccc(S(=O)(=O)Nc2ccc(Br)cc2/C=N/n2cnnc2)cc1, which inhibition is on record?
**A.** Its inhibition is 47.3% (inactive).

**Q.** Which inhibition does the source give for O=c1[nH]c(-c2ccccn2)nc2sc(-c3ccccc3)cc12 here?
**A.** The inhibition was 97.3% (active).

**Q.** With CC(C)CC(=O)/C=C/n1c(=S)oc2ccccc21 as the molecule, how does the inhibition read?
**A.** Its inhibition is 76.6% (active).

**Q.** With OCCCNc1cc(-c2ccnc(Nc3cccc(Cl)c3)n2)ccn1 as the molecule, how does the inhibition read?
**A.** Its inhibition is 96.3% (active).
